Results taken from PubChem BioAssay (EPA / NIEHS).
Inconclusive results are not listed. Some structures have more than one record in an assay (separate samples or runs), and their calls can disagree. The source made the active and inactive calls. The calls were made as follows, unless noted: active = hit-call score of the fitted dose curve at least 0.9, where 1 is the maximum; inactive = score below 0.9.

Assays:
[1] = biological target: Retinoic acid receptor RXR-alpha (Homo sapiens) (UniProt P19793); test: ATG_RXRa_TRANS: Attagene TRANS-FACTORIAL HepG2 Assay for human Retinoid X Receptor alpha (RXRa) (AID 2283012; active = hit-call score of the fitted dose curve at least 0.9, where 1 is the maximum)
Outline: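 Cells (HepG2) carried transiently transfected GAL4-responsive reporter units. Following a 24 h chemical incubation, reporter mRNA induction was read via RT-PCR fragment analysis; DMSO served as negative control and baseline.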

[2] = biological target: human Retinoid X Receptor beta (RXRb), RXRB (gene 6257) (UniProt P28702); test: ATG_RXRb_TRANS: Attagene TRANS-FACTORIAL HepG2 Assay for human Retinoid X Receptor beta (RXRb) (AID 2283013; active = hit-call score of the fitted dose curve at least 0.9, where 1 is the maximum)
Outline: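 Multiplexed TRANS reporter assay in HepG2; 24 h dosing; reporter mRNA by RT-PCR/CE fluorescence; gain-of-signal relative to DMSO.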

[3] = biological target: human Thyroid Receptor alpha (THRa1), THRA (gene 7067) (UniProt P10827); test: ATG_THRa1_TRANS: Attagene TRANS-FACTORIAL HepG2 Assay for human Thyroid Receptor alpha (THRa1) (AID 2283014; active = hit-call score of the fitted dose curve at least 0.9, where 1 is the maximum)
Outline: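 First, HepG2 cells receive multiple GAL4-UAS reporter units and the chimeric receptor. They are then dosed for 24 h, after which RNA is reverse-transcribed, amplified, labelled, HpaI-cut and sized by capillary electrophoresis; gain relative to DMSO is scored.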

[4] = read-out: E-selectin (Homo sapiens) (UniProt P16581); test: BSK_3C_Eselectin: BioMAP Diversity Plus: 3C Assay for Eselectin Biomarker Activity (AID 2283015); conditions: primary human endothelial cells (HUVEC); actives raise or lower the signal
Outline: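 Human vascular endothelium from umbilical vein is exposed to test chemicals for 24 h. E-selectin levels are read by ELISA and compared with DMSO controls.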

[5] = read-out: Interleukin-1 alpha (IL1a), IL1A (gene 3552); test: BSK_BE3C_IL1a: BioMAP Diversity Plus: BE3C Assay for Interleukin-1 alpha (IL1a) Biomarker Activity (AID 2283016); conditions: primary human bronchial epithelial cells; actives raise or lower the signal
Outline: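 Cultures of primary human bronchial epithelial cells receive test chemical. After 24 h, IL-1a is quantified by ELISA, while parallel wells are fixed in TCA and SRB-stained for total protein. Changes in either direction are fitted relative to DMSO.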

[6] = read-out: Monocyte Chemoattractant Protein-1 (MCP1), CCL2 (gene 6347); test: BSK_3C_MCP1: BioMAP Diversity Plus: 3C Assay for Monocyte Chemoattractant Protein-1 (MCP1) Biomarker Activity (AID 2283017); conditions: primary human endothelial cells (HUVEC); actives raise or lower the signal
Outline: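 Endothelial cells from human umbilical vein are dosed with chemical, cultured 24 h, then assayed for MCP-1 by ELISA; both increases and decreases are modelled against DMSO controls.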

[7] = read-out: Monocyte Chemoattractant Protein-1 (MCP1), CCL2 (gene 6347); test: BSK_4H_MCP1: BioMAP Diversity Plus: 4H Assay for Monocyte Chemoattractant Protein-1 (MCP1) Biomarker Activity (AID 2283018); conditions: primary human endothelial cells (HUVEC); actives raise or lower the signal
Outline: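 Readout: MCP-1 ELISA on compound-treated HUVEC, sampled 24 h post-dosing. Baseline and negative control DMSO; bidirectional fit. Overt toxicity checked alongside by sulforhodamine B protein staining at time of biomarker measurement.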

[8] = read-out: Interleukin-8 (IL8), CXCL8 (gene 3576); test: BSK_3C_IL8: BioMAP Diversity Plus: 3C Assay for Interleukin-8 (IL8) Biomarker Activity (AID 2283020); conditions: primary human endothelial cells (HUVEC); actives raise or lower the signal
Outline: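 Human vascular endothelial cells (umbilical vein) in the 3C system; IL-8 level detected by ELISA at 24 h post-dose, with DMSO as baseline.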

[9] = read-out: Monokine induced gamma interferon (MIG), CXCL9 (gene 4283); test: BSK_3C_MIG: BioMAP Diversity Plus: 3C Assay for Monokine induced gamma interferon (MIG) Biomarker Activity (AID 2283021); conditions: primary human endothelial cells (HUVEC); actives raise or lower the signal;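 as to AC50: MIG protein level measured by immunoassay in the treated endothelial cultures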
Outline: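 After 24 h of treatment, human umbilical vein endothelial cultures (3C system) had their MIG biomarker level determined by ELISA, with DMSO serving as negative control.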

[10] = biological target: human Vitamin D Receptor (VDR), VDR (gene 7421) (UniProt P11473); test: ATG_VDR_TRANS: Attagene TRANS-FACTORIAL HepG2 Assay for human Vitamin D Receptor (VDR) (AID 2283022; active = hit-call score of the fitted dose curve at least 0.9, where 1 is the maximum)
Outline: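 Fluorescence of labelled reporter cDNA fragments, resolved by capillary electrophoresis, gives mRNA induction after 24 h treatment of HepG2 cells carrying transfected Gal4-fusion reporter units. Activity is fitted in the positive direction with DMSO as baseline.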

[11] = BSK_3C_SRB: Viability Assessment in the BioMAP Diversity Plus: 3C Assay (AID 2283023); conditions: primary human endothelial cells (HUVEC);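 also: cells read 24 h after compound dosing; fitted both ways against DMSO so a hit may be signal rise or drop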
Outline: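 Cells were dosed with chemical, cultured 24 h, fixed with 10% TCA, stained with 0.1% SRB and read at 560 nm. Human umbilical vein endothelium was used; DMSO served as negative control and baseline.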

[12] = BSK_3C_Vis: BioMAP Diversity Plus: 3C Assay for Morphology Visualization (AID 2283025); conditions: primary human endothelial cells (HUVEC);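 also: fitted both ways so gain or loss versus DMSO counts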;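 as to AC50: light microscopy image of cell morphology used as background control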
Outline: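 Endothelial cells from human umbilical vein were treated with test chemicals for 24 h and inspected by light microscopy for changes in cell conformation.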

[13] = read-out: Pselectin, SELP (gene 6403); test: BSK_4H_Pselectin: BioMAP Diversity Plus: 4H Assay for Pselectin Biomarker Activity (AID 2283026); conditions: primary human endothelial cells (HUVEC); actives raise or lower the signal
Outline: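 Human vascular endothelium from umbilical vein; P-selectin measured by ELISA at 24 h post-dose, with cytotoxicity checked by sulforhodamine B total-protein staining in parallel cultures (0.1% SRB after 10% TCA fixation, read at 560 nm).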

[14] = BSK_4H_SRB: Viability Assessment in the BioMAP Diversity Plus: 4H Assay (AID 2283027); conditions: primary human endothelial cells (HUVEC);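 also: cells exposed to compound for 24 h before staining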;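 as to AC50: curves fitted both ways versus DMSO so AC50 may be loss or gain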
Outline: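 Human umbilical vein endothelial cells were dosed with chemical and, after 24 h, fixed with 10% TCA, stained with 0.1% sulforhodamine B, and read at 560 nm to give total protein as a cytotoxicity measure. Bidirectional fitting relative to DMSO control.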

[15] = BSK_BE3C_SRB: Viability Assessment in the BioMAP Diversity Plus: BE3C Assay (AID 2283028); conditions: primary human bronchial epithelial cells;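 as to AC50: fitted both ways so AC50 may mark signal gain or loss versus DMSO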
Outline: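 Overt cytotoxicity was assessed as total protein in confluent human primary bronchial epithelial cultures 24 h after chemical addition, using 0.1% sulforhodamine B staining read at 560 nm.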

[16] = read-out: Thrombomodulin, THBD (gene 7056); test: BSK_3C_Thrombomodulin: BioMAP Diversity Plus: 3C Assay for Thrombomodulin Biomarker Activity (AID 2283029); conditions: primary human endothelial cells (HUVEC); actives raise or lower the signal
Outline: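 Thrombomodulin ELISA, human primary HUVEC, 24 h post-dose; data fitted in both directions relative to DMSO.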

[17] = read-out: Urokinase-type plasminogen activator receptor (uPAR), PLAUR (gene 5329); test: BSK_4H_uPAR: BioMAP Diversity Plus: 4H Assay for Urokinase-type plasminogen activator receptor (uPAR) Biomarker Activity (AID 2283030); conditions: primary human endothelial cells (HUVEC); actives raise or lower the signal
Outline: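 Chemicals are dosed onto human vascular endothelial primary cells (umbilical vein). After 24 h, uPAR is read by ELISA. Gain or loss of signal is fitted relative to DMSO.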

[18] = biological target: human RAR-related Orphan Receptor gamma (RORg), RORC (gene 6097) (UniProt P51449); test: ATG_RORg_TRANS: Attagene TRANS-FACTORIAL HepG2 Assay for human RAR-related Orphan Receptor gamma (RORg) (AID 2283011; active = hit-call score of the fitted dose curve at least 0.9, where 1 is the maximum)
Outline: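 Activity is scored as increase in GAL4-UAS reporter mRNA over DMSO, detected by fluorescent RT-PCR and capillary electrophoresis in HepG2 cells transiently expressing a RORg-Gal4 chimera, 24 h after dosing.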

[19] = read-out: Human Leukocyte Antigen - DR isotype (HLADR), HLA-DRA (gene 3122); test: BSK_3C_HLADR: BioMAP Diversity Plus: 3C Assay for Human Leukocyte Antigen - DR isotype (HLADR) Biomarker Activity (AID 2283019); conditions: primary human endothelial cells (HUVEC); actives raise or lower the signal
Outline: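 Endothelial cells from human umbilical vein are treated with test chemical; after 24 h, HLA-DR levels are measured by ELISA. Data are fitted in both directions using DMSO as the baseline.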

[20] = read-out: Matrix Metallopeptidase 1 (MMP1), MMP1 (gene 4312); test: BSK_BE3C_MMP1: BioMAP Diversity Plus: BE3C Assay for Matrix Metallopeptidase 1 (MMP1) Biomarker Activity (AID 2283024); conditions: primary human bronchial epithelial cells; actives raise or lower the signal
Outline: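 Dose cells, wait 24 h, run MMP1 ELISA; cells are human bronchial epithelial primaries. Both increases and decreases relative to DMSO counted.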

Measured: AC50

Retinoic acid receptor RXR-alpha (Homo sapiens), sequence (P19793 whole entry, looked up, the tested form may be a part): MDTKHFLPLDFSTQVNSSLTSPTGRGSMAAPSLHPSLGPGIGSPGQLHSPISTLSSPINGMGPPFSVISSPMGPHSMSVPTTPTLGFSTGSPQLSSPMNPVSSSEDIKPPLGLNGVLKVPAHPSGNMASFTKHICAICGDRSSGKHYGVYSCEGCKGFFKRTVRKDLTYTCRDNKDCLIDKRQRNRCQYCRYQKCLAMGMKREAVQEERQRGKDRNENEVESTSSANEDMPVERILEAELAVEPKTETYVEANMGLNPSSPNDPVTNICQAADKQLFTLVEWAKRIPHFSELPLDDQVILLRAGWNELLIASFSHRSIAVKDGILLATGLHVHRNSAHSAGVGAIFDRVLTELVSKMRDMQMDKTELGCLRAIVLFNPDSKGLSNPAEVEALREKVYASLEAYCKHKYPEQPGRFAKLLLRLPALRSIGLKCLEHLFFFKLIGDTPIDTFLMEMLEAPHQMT
human Thyroid Receptor alpha (THRa1), THRA (gene 7067), sequence (P10827 whole entry, looked up, the tested form may be a part): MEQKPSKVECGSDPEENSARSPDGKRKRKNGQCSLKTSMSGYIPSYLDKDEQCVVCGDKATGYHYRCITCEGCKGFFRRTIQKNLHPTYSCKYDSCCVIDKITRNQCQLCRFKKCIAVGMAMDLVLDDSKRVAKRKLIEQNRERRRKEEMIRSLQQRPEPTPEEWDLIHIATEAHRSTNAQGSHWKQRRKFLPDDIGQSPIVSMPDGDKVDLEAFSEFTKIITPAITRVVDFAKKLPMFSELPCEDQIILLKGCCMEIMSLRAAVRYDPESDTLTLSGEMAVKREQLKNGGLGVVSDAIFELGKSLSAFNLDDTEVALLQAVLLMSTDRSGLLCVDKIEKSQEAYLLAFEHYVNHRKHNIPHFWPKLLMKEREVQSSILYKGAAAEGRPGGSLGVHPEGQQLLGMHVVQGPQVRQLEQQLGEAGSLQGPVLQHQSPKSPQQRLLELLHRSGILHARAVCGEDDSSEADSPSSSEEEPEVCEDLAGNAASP
human Vitamin D Receptor (VDR), VDR (gene 7421), sequence (P11473 whole entry, looked up, the tested form may be a part): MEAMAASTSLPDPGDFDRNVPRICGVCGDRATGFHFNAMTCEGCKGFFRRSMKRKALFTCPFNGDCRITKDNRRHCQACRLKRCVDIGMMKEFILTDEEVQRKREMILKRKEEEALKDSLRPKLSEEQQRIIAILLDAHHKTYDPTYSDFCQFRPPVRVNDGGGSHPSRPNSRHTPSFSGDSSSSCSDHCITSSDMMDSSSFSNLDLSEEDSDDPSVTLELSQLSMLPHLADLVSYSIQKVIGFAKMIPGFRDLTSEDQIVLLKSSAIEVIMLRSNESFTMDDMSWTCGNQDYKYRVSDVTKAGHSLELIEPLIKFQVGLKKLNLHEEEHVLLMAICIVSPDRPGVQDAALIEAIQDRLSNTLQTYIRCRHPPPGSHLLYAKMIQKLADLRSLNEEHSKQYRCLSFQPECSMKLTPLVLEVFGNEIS
E-selectin (Homo sapiens), sequence (P16581 whole entry, looked up): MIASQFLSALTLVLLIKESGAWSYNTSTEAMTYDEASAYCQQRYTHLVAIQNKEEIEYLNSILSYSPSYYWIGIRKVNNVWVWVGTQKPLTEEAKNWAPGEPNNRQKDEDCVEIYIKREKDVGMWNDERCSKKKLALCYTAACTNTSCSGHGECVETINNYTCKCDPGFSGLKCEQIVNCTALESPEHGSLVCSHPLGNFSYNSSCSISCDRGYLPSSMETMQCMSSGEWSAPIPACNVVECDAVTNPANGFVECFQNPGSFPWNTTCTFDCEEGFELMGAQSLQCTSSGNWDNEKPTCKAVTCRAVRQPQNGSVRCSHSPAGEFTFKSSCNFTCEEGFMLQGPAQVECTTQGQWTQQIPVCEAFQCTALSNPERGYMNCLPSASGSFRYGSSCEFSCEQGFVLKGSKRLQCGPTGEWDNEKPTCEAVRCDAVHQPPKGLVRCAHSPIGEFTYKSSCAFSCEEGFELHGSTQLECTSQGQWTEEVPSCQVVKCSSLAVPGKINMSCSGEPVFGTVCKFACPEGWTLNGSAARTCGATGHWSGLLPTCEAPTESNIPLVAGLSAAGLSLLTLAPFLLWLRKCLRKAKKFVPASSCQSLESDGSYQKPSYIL
human Retinoid X Receptor beta (RXRb), RXRB (gene 6257), sequence (P28702 whole entry, looked up): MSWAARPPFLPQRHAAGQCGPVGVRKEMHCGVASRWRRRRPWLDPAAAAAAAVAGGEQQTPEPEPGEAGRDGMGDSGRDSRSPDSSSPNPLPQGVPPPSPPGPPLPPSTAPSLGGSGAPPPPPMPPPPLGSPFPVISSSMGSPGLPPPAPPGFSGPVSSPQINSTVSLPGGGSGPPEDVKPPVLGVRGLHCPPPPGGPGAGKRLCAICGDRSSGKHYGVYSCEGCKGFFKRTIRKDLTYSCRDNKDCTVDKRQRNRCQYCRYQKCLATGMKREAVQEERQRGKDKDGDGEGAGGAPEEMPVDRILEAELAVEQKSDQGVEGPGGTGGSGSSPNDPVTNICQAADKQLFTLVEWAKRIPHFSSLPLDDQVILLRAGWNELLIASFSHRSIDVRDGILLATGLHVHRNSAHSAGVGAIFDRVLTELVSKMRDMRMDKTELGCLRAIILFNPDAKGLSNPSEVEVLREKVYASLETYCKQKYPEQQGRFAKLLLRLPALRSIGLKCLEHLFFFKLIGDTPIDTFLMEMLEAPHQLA
human RAR-related Orphan Receptor gamma (RORg), RORC (gene 6097), sequence (P51449 whole entry, looked up, the tested form may be a part): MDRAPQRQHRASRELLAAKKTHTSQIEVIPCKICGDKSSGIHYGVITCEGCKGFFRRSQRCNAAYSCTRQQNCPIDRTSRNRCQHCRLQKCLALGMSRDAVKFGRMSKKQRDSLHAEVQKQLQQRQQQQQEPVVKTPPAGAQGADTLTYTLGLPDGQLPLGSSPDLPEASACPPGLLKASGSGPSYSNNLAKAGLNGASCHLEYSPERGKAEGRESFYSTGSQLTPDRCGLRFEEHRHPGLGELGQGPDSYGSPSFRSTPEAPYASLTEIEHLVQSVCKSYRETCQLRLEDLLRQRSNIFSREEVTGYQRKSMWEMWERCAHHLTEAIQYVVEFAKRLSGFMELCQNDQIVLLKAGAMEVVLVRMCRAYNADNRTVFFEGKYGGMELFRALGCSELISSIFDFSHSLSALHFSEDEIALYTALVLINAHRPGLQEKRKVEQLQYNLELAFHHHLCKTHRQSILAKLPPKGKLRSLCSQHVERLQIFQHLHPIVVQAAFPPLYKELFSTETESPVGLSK

CCCCCCCCc1ccc(O)cc1
active: [2] 24.5 µM | [3] 43.7 µM | [4] 31.7 µM | [5] 32.6 µM | [6] 34.1 µM | [7] 20.1 µM | [8] 34.6 µM | [9] 36 µM | [11] 31.2 µM | [12] 39.3 µM | [13] 25.6 µM | [14] 34.3 µM | [15] 34.9 µM | [16] 34.3 µM | [17] 37.2 µM
inactive: [1] | [3] | [10]

CCCCCCCCCl
inactive: [1] | [2]

COP(=O)(OC)O/C(=C\Cl)c1cc(Cl)c(Cl)cc1Cl
active: [2] 25.7 µM
inactive: [1] | [3]

CNC(=O)O/N=C/C(C)(C)S(C)=O (configuration not stated)
inactive: [1] | [2] | [3]

Nc1ccc(Cl)cc1C(=O)c1ccccc1
active: [2] 21.9 µM
inactive: [1] | [3]

Clc1ccc(COC(Cn2ccnc2)c2ccc(Cl)cc2Cl)cc1 (configuration not stated)
active: [2] 0.103 µM
inactive: [1]

O=C(Nc1ccc2[nH]ccc2c1)c1cc2cc(F)ccc2n1Cc1cccc(F)c1
inactive: [18] | [1] | [10] | [16]
active: [4] 10.9 µM | [5] 10.3 µM | [6] 8.53 µM | [7] 5.82 µM | [8] 6.43 µM | [9] 10.4 µM | [11] 8.66 µM | [12] 12.8 µM | [13] 7.85 µM | [14] 10 µM | [15] 6.76 µM | [17] 9.25 µM

NNC(=S)NN
inactive: [1] | [2] | [3]

C[C@]12CCC(=O)C[C@@H]1CC[C@@H]1[C@@H]2CC[C@]2(C)[C@@H](O)CC[C@@H]12
active: [4] 18 µM | [6] 26.9 µM | [19] 27.8 µM | [8] 21.5 µM | [11] 20.9 µM
inactive: [1] | [2] | [3] | [5] | [7] | [9] | [10] | [20] | [12] | [13] | [14] | [15] | [16] | [17]

CN(C)N=O
inactive: [1] | [2] | [3] | [4] | [5] | [6] | [7] | [19] | [8] | [9] | [10] | [11] | [20] | [12] | [13] | [14] | [15] | [16] | [17]

ClCCBr
inactive: [1] | [2]

COc1cc(OC)nc(NC(=O)NS(=O)(=O)c2ncccc2C(=O)N(C)C)n1
inactive: [18] | [1] | [2] | [4] | [5] | [6] | [7] | [19] | [8] | [9] | [11] | [12] | [13] | [14] | [15] | [16] | [17]
